Inconclusive results are not listed. The source made the active and inactive calls. Calls come from the whole dose curve; as a rule, active = well fitted cell-killing curve with a large enough effect; inconclusive = small, poorly fitted or top-dose-only effect, or effect the other way; inactive = no such curve, though single readings can be large or run the other way.
Potency is the fitted concentration of half-maximal effect.

The nature of the assay: Quantitative High-Throughput drug screen in 47 multiple myeloma cell lines against the NCATS MIPE library collection: XG1_PLB cell viability assay (AID 1919866). Note: nearly all actives have a fitted effect of over 35% in size. The conditions noted are these: CellTiter-Glo ATP, 48 h; series mostly up to 45.8 µM. From the text:
PI: Beverly A. Mock Ph.D.
Laboratory of Cancer Biology and Genetics,
Center for Cancer Research, National Cancer Institute,
National Institute of Health, Bethesda, Maryland
Drug resistance and disease progression are common in multiple myeloma (MM) patients, underscoring the need for new therapeutic combinations. […] We hypothesized that effective combinations would reduce MYC expression and enhance p16 activity. […] These preclinical data identify potentially useful drug combinations for evaluation in drug-resistant MM and reveal potential mechanisms of combined drug sensitivity.
Described herein is the primary MIPE qHTS used to cherrypick compounds. Validated compounds were then further tested for potential synergistic activiy.
[1] Peat TJ, Gaikwad SM, Dubois W, Gyabaah-Kessie N, Zhang S, Gorjifard S, Phyo Z, Andres M, Hughitt VK, Simpson RM, Miller MA, Girvin AT, Taylor A, Williams D, D'Antonio N, Zhang Y, Rajagopalan A, Flietner E, Wilson K, Zhang X, Shinn P, Klumpp-Thomas C, McKnight C, Itkin Z, Chen L, Kazandijian D, Zhang J, Michalowski AM, Simmons JK, Keats J, Thomas CJ, Mock BA. Drug combinations identified by high-throughput screening promote cell cycle transition and upregulate Smad pathways in myeloma. Cancer Lett. 2023 Aug 1;568:216284. doi: 10.1016/j.canlet.2023.216284. Epub 2023 Jun 24. PMID: 37356470; PMCID: PMC10408729.
SEQUENCE No. (e.g., 1, 2, 3, etc.); […] (e.g., Cells, Incubation, Reagent, etc.); VALUE and DESCRIPTION.
1; Cells; 5 uL; white, solid bottom 1536-well Greiner assay plate.
2; Compounds; 23 nL; Kalypsis pin tool (Wako USA) equipped with a 1536-well pin head to transfer to the assay plates.
3; Incubation; 48 hours; 37C incubation.
4; Reagent;5uL; CellTiter Glo (Promega).
5; Detector; 425V; Luminescence; Viewlux PerkinElmer.
NOTES (numbers refer to Sequence numbers above)
1. The cell-based screening methods employed in this study were like those previously published. Briefly, the corresponding myeloma cell lines were screened in 1,536-well plates with 500 cells, 5-uL per well for inhibition of cell viability (assessed by measuring ATP levels with CellTiterGlo).
2. NCATS MIPE 4.0 library of approved and investigational drugs were added using the Kalypsis pin tool. Wells treated with DMSO only for 100% viability and media only for 0% viability were used as controls.
3. The assay plates were covered and incubated for 48 hours in a 37C, 5% CO2 incubator with controlled humidity.
4. After 48 hours, CellTilter-GloTM luminescent substrate mix (Promega) reagent was added to the assay plate and plates we incubated for 5 min at room temperature.
5. Signal was measured as median relative luminescence units on a ViewLux (PerkinElmer) multiplate reader.
[1] Heske CM, Davis MI, Baumgart JT, Wilson K, Gormally MV, Chen L, Zhang X, Ceribelli M, Duveau DY, Guha R, Ferrer M, Arnaldez FI, Ji J, Tran HL, Zhang Y, Mendoza A, Helman LJ, Thomas CJ. Matrix Screen Identifies Synergistic Combination of PARP Inhibitors and Nicotinamide Phosphoribosyltransferase (NAMPT) Inhibitors in Ewing Sarcoma. Clin Cancer Res. 2017 Dec 1;23(23):7301-7311. doi: 10.1158/1078-0432.CCR-17-1121. Epub 2017 Sep 12. PMID: 28899971; PMCID: PMC6636827.
For orientation: ATP-based viability assays read luminescence as a measure of living cells.
Regarding `CNC(=O)[C@H](Cc1ccccc1)NC(=O)[C@H](CC(C)C)[C@H](CSc1cccs1)C(=O)NO`, the Potency is 9.35 µM (active).

`N[C@@H](CC(=O)N1CCn2c(nnc2C(F)(F)F)C1)Cc1cc(F)c(F)cc1F`: the Potency entry was “inactive”.

As for `Cc1ccccc1C(C(=O)NC1CCCCC1)N(C(=O)CNc1ccc(C#N)cc1)c1cccc(F)c1` (stereo not given), the Potency entry was “inactive”.

As for `CC(C)(C)c1nc(-c2cccc(NS(=O)(=O)c3c(F)cccc3F)c2F)c(-c2ccnc(N)n2)s1`, the Potency is 10.5 µM (active).

In the case of `O=C(CCCN1CCN(c2ccc(F)cc2)CC1)NC1c2ccccc2CSc2ccccc21` (stereo not given), the Potency is 11.8 µM (active).

With `CCC(=C(CC)c1ccc(O)cc1)c1ccc(O)cc1`, the Potency was 14.8 µM (active).

For `CCN(CCO)CCCOc1ccc2c(Nc3cc(CC(=O)Nc4cccc(F)c4)[nH]n3)ncnc2c1`, the Potency was 0.0418 µM (active).

In the case of `O=C(O)Cc1cccc(OCCCN(Cc2cccc(C(F)(F)F)c2Cl)CC(c2ccccc2)c2ccccc2)c1`, the Potency was 20.9 µM (active).

With `Cc1nc(NC(=O)N2CCC[C@@H]2C(N)=O)sc1-c1csc(C(C)(C)C)n1`, the Potency is 3.32 µM (active).

In the case of `C=CC[N+]1([C@H]2C[C@H]3[C@@H]4CC[C@H]5C[C@H](O)[C@@H](N6CCOCC6)C[C@]5(C)[C@@H]4CC[C@]3(C)[C@H]2OC(C)=O)CCCC1`, the Potency entry is “inactive”.

As to `NS(=O)(=O)c1cc(Cl)c(Cl)c(S(N)(=O)=O)c1`, the Potency result was “inactive”.

`Cn1c(=O)c(-c2c(Cl)cccc2Cl)cc2cnc(Nc3cccc(C(=O)O)c3)nc21`: the Potency was 0.296 µM (active).

As for `O=C(NCCCCN1CCOCC1)c1cc2ccccc2o1`, the Potency entry is “inactive”.

Take `COc1c(C)cnc(Cn2cnc3c(Cl)nc(N)nc32)c1C`: the Potency was 0.118 µM (active).

For the molecule `NC(=O)c1noc([C@H](CCCC2CCCCC2)CC(=O)NO)n1`, the Potency was 16.6 µM (active).

In the case of `Fc1ccc(CNc2ncnc3ccc(F)cc23)cc1`, the Potency is 4.69 µM (active).

On to `COC(=O)N1CCN(Cc2cccc(NC(=O)Nc3ccc(C)nc3)c2F)CC1`, for which the Potency result is “inactive”.

Consider `N#CC1(c2cccc(C(=O)Nc3cc(Oc4ccc5nc(NC(=O)C6CC6)sc5n4)ccc3F)c2Cl)CC1`, for which the Potency was 2.35 µM (active).

For `Cc1ccc(S(=O)(=O)Nc2nc3ccccc3nc2Nc2ccc3nsnc3c2)cc1`, the Potency was 0.575 µM (active).

On to `Cc1cn([C@@H]2C[C@@H](O)[C@H](CO)O2)c(=O)[nH]c1=O`, for which the Potency result is “inactive”.

Consider `CC(C)(C)c1[nH]cnc1C=c1[nH]c(=O)c(=Cc2ccccc2)[nH]c1=O`, for which the Potency entry is “inactive”.

Take `CCC(=O)NCC[C@@H]1CCc2ccc3c(c21)CCO3`: the Potency entry was “inactive”.

For the molecule `CC(=O)OCC(=O)[C@@]12OC(C)(C)O[C@H]1C[C@H]1[C@@H]3C[C@H](F)C4=CC(=O)C=C[C@]4(C)[C@@]3(F)[C@@H](O)C[C@@]12C`, the Potency result was “inactive”.

Consider `CN[C@H]1[C@@H](O[C@@H]2[C@H](O[C@@H]3[C@@H](O)[C@@H](O)[C@@H](N=C(N)N)[C@@H](O)[C@@H]3N=C(N)N)O[C@H](C)[C@@]2(O)C=O)O[C@@H](CO)[C@@H](O)[C@H]1O`, for which the Potency entry is “inactive”.

As for `O=C(O)CCNc1cc(N2CCc3ccccc3CC2)nc(-c2ccccn2)n1`, the Potency is 20.9 µM (active).

For the molecule `C[C@@H](N)c1ccc(C(=O)Nc2ccnc3[nH]ccc23)cc1`, the Potency is 20.9 µM (active).

As to `NC[C@H]1O[C@H](O[C@@H]2[C@@H](O)[C@@H](O[C@H]3O[C@H](CO)[C@@H](O)[C@H](N)[C@@H]3O)[C@H](N)C[C@@H]2N)[C@H](O)[C@@H](O)[C@H]1O`, the Potency entry was “inactive”.

Take `Cc1cc2c(cc1C1(c3ccc(C(=O)O)cn3)CC1)C(C)(C)CCC2(C)C`: the Potency entry is “inactive”.

Turning to `COc1cc(CNC(=O)CCCCC=CC(C)C)ccc1O`, the Potency result was “inactive”.

Regarding `Cc1ccccc1-n1c(Cn2nc(-c3cccc(O)c3)c3c(N)ncnc32)nc2cccc(C)c2c1=O`, the Potency was 2.09 µM (active).

Take `COc1nc(C)cnc1NS(=O)(=O)c1cccnc1-c1ccc(-c2nnco2)cc1`: the Potency result is “inactive”.

Take `CCOC(=O)[C@H]1O[C@H]1C(=O)N[C@@H](CC(C)C)C(=O)NCCC(C)C`: the Potency entry was “inactive”.

Regarding `O=S(=O)(O)c1ccc2cc(N=Nc3cc(S(=O)(=O)O)c4cccnc4c3O)ccc2c1`, the Potency is 5.9 µM (active).

Regarding `O=C(c1ccc(F)c(F)c1Nc1ccc(I)cc1F)N1CC(O)([C@H]2CCCCN2)C1`, the Potency was 16.6 µM (active).

`COC(=O)Nc1ccc(-c2nc(N3CCOCC3)c3cnn(C4CCN(C(=O)OC)CC4)c3n2)cc1`: the Potency was 0.296 µM (active).

`COc1cc2nccc(Oc3ccc(NC(=O)Nc4ccc(F)cc4F)c(F)c3)c2cc1OC`: the Potency entry is “inactive”.

For the molecule `O=C(Nc1cccc2c(=O)cc(-c3nn[nH]n3)oc12)c1ccc(OCCCCc2ccccc2)cc1`, the Potency is 26.4 µM (active).

Regarding `Cc1ccc(S(=O)(=O)OCC(=O)Nc2ccc(C(=O)O)c(O)c2)cc1`, the Potency is 7.43 µM (active).

On to `c1cc(OCCN2CCCCC2)cc(-c2n[nH]c3ccc(-c4ncn[nH]4)cc23)c1`, for which the Potency was 8.33 µM (active).

`CO[C@H]1/C=C\O[C@@]2(C)Oc3c(C)c(O)c4c(O)c(c5c(nc6cc(C)ccn65)c4c3C2=O)NC(=O)C(C)=CC=C[C@H](C)[C@H](O)[C@@H](C)[C@@H](O)[C@@H](C)[C@H](OC(C)=O)[C@H]1C`: the Potency entry is “inactive”.

The record behind these values is PubChem BioAssay (NCATS).
